Bioassay records: PubChem, National Center for Advancing Translational Sciences (NCATS)
ELG1 genotoxic: genotoxicity induction in ELG1-luciferase HEK293T cells; HEK293T ELG1-luciferase reporter, luminescence, 16 h; 1.3% of 330,000 active; Potency, µM (highest dose often 46 µM), inactives show at the highest dose activity change, positive = activation, most hits filed as activators; further: % of control where 0% means no effect; nearly all actives have a fitted effect of over 60% in size
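Luminescence read-out: rising ELG1-luciferase signal, reflecting elevated ELG1 protein under genetic stress, flags genotoxic compounds. Cells were treated for 16 hr at 37 °C before ONE-Glo detection.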
FLuc counter: firefly luciferase modulation, counter-screen for miR-21 project; P08659; purified FLuc, Km substrates, luminescence inhibition; Potency, µM (highest dose often 57.5 µM), for inactives: at the top dose activity change, negative = inhibition, usual class: inhibitors; 6.9% of 360,000 active; AID 588342;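 further: plate controls were vehicle for no effect and reference inhibitor for full effect; nearly all actives have a fitted effect of over 55% in size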
Target sequence (P08659 whole entry, looked up): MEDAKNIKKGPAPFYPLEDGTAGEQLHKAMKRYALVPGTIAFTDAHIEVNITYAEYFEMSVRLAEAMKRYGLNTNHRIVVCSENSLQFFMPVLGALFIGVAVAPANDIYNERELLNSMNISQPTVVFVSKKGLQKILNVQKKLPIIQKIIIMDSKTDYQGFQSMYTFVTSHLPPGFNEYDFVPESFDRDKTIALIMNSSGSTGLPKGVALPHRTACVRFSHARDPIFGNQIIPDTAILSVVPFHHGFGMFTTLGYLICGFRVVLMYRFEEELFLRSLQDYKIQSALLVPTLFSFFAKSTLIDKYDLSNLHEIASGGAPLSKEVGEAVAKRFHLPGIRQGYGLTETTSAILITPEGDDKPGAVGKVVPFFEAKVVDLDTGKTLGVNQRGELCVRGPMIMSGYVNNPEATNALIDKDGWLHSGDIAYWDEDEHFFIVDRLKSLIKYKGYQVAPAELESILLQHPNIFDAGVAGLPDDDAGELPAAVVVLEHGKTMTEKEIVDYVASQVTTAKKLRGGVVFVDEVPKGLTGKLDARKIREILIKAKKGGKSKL
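Purified P. pyralis luciferase, 10 nM final, with Km-level 10 uM D-luciferin and 10 uM ATP in 50 mM Tris acetate pH 7.5, 10 mM Mg acetate, 0.01% Tween-20, 0.05% BSA; 6-point qHTS titration about 60 µM downward; luminescence read.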
NPC1 prom act: activates the NPC1 promoter; Huh7 NPC1 promoter luciferase reporter, 24 h; Potency, µM (doses to about 9.22 µM), for the others: top-dose activation, actives largely listed as activators; 2.4% of 320,000 active; AID 485313; further: % of control where 0% means no effect; nearly all actives have a fitted effect of over 60% in size
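Stably transfected Huh7 (NPC1 promoter→luciferase), 1500 cells/well in Opti-MEM + 10% FBS, 2 h settle, then compound 24 h at 37 °C. Luminescence after 10 min with Amplite reagent.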
Rab9 promoter act: Rab9 promoter activation. Huh7 Rab9 promoter-luciferase reporter, luminescence, 24 h. Potency, µM (top dose mostly 9.22 µM), for inactives: at the highest dose activation, negative = inhibition, most hits filed as activators. 2.8% of 320,000 active. AID 485297; further: % of control where 0% means no effect; nearly all actives have a fitted effect of over 60% in size
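Measured in stably transfected Huh7 cells bearing a Rab9 promoter–luciferase construct: 24 h compound treatment at 37 °C, followed by luminescence detection.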
ELG1 repair inh: blocks ELG1-dependent DNA repair in HEK293T cells. HEK293T ELG1-luciferase reporter, luminescence, 16 h; DNA damage induced by 5-fluorouridine. Potency, µM (titrated, usually from 46.1 µM), without a hit: top-dose activity change, negative = inhibition, actives largely listed as inhibitors. 2.3% of 330,000 active. AID 504467; further: on the % scale 0 is the no-effect control and ±100 the full control effect; nearly all actives have a fitted effect of over 55% in size
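Overnight (16 hr) co-exposure of 2,000 cells/well to 5-fluorouridine and compound at 37 °C preceded detection. Luciferase was quantified via ONE-Glo luminescence; loss of signal denotes inhibition.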
SMN2 splice enh: enhancers of SMN2 splice variant expression. HEK293 SMN2-luciferase splicing reporter, luminescence, 30-36 h. Potency, µM (top dose mostly 46.1 µM), for the others: top-dose activity change, positive = activation, actives largely listed as activators. 2.8% of 210,000 active; further: % of control where 0% means no effect; nearly all actives have a fitted effect of over 55% in size
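HEK293 cells carry an SMN2 minigene-luciferase reporter in which exon 7 inclusion puts luciferase in frame. Cells were seeded at 2000 cells/well, attached for 10-12 hours, then exposed to compounds for 30-36 hours at 37C before ONE-Glo luminescence.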
* hit, by the source's call; ? = inconclusive; . = not tested or not shown; [ ] = dose if it differs, or a comment. An excerpt weighted towards active compounds, which were near 9.2% of everything screened. The call rests on the fitted dose curve; in most records, active means well fitted curve in the direction sought with a large enough effect; inconclusive means small, poorly fitted or top-dose-only effect, or another doubt; inactive means no such curve, though single readings can be large; an effect the other way counts as inactive or inconclusive. Potency means the concentration at half of the fitted maximal effect.

SMILES	ELG1 genotoxic	FLuc counter	NPC1 prom act	Rab9 promoter act	ELG1 repair inh	SMN2 splice enh
COc1cc(/C=N/N2C(=O)CSC2=S)cc(Br)c1O	1.1%	?	1.6%	12.7%	-7.2%	10.8%
Cc1ccc(-c2nc(-c3ccccc3)no2)cc1	0.651µM*	0.213µM*	1µM*	1.26µM*	?	7.7%
COc1ccc(OCc2cc(C(=O)NC3CCOCC3)no2)c2ccccc12	0.2%	-4.7%	-3.9%	3.7%	12.0%	.
COc1cc(-c2cc(C(=O)Nc3cc(S(=O)(=O)N4CCOCC4)ccc3O)c3ccccc3n2)cc(OC)c1OC	-6.3%	.	.	.	14.6µM*	.
N#Cc1c(N)nc2c(c1-c1cccc(O)c1)CCCCCC2	-0.8%	-0.1%	-0.5%	2.5%	-5.1%	7.5%
Cc1ccc(OCC(=O)Nc2ccc(S(=O)(=O)Nc3cc(C)on3)cc2)c(Br)c1	.	21.3µM*	.	.	.	-2.7%
CC(=O)N1CCC(CCCC2CCN(C(C)=O)CC2)CC1	7.4%	-1.0%	1.0%	0.9%	23.1%	.
Cn1c2ccccc2c(=O)c2ccc(C#CC3(N)CCCCC3)cc21	7.3µM*	6.75µM*	3.98µM*	2µM*	?	.
COc1ccccc1C(=O)Nc1nnc(SCC(=O)Nc2ccc3c(c2)oc2ccccc23)s1	?	1.9µM*	3.98µM*	2.82µM*	?	22.4µM*
O=C(N/N=C/c1ccc([N+](=O)[O-])cc1)c1cc2ccccc2o1	16.1%	-0.8%	-5.2%	-5.1%	?	.
COc1cccc(C(=O)Nc2ccc3[nH]ncc3c2)c1	?	10.7µM*	2.82µM*	3.55µM*	?	.
O=C(CN1C(=O)CCc2cc(S(=O)(=O)N3CCOCC3)ccc21)Nc1cccc(C(F)(F)F)c1	.	-9.7%	.	.	.	.
CC(=O)Nc1ccc(NC(=O)C(Cc2ccccc2)N2Cc3ccccc3C2=O)cc1 (stereo unspecified)	.	-9.6%	.	.	.	.
Cn1c(SCc2ccc([N+](=O)[O-])cc2)nnc1-c1ccncc1	-3.4%	3.9%	-2.0%	2.9%	1.2%	.
O=C(Nc1cccc(F)c1)c1ccco1	11.5%	-16.0%	14.7%	24.6%	?	.
Cc1ncc(CSc2ccccc2N)c(CO)c1O	.	.	.	.	.	-4.7%[9.22 µM]
CCCCCn1nc(C(=O)N2CCc3ccccc32)c2ccccc2c1=O	-1.5%	0.3%	-3.8%	-5.9%	11.2µM*	.
Cc1cccnc1NC(=O)C1CC(=O)N(c2ccc3c(c2)OCCO3)C1 (stereo unspecified)	1.2%	-3.0%	-1.4%	-1.8%	14.8%	.
Cc1cc(C)c(NC(=O)Nc2ccc3snnc3c2)c(C)c1	.	1.8%	.	.	.	-1.0%
Cc1cccc(C(=O)N2CCc3cc(-c4csc(NC(=O)CN5CCCC5)n4)ccc32)c1	-23.2%	?	-3.0%	-1.8%	?	.
O=C(Nc1ccc2ccccc2c1)c1onc2c1CCCC2	?	0.953µM*	0.398µM*	0.562µM*	?	8.91µM*
COc1ccccc1-n1ccnc(SCC(=O)NCCc2ccccc2)c1=O	-6.3%	2.6%	8.1%	-4.7%	6.2%	.
O=C(/C=C/c1cccc(Cl)c1)c1ccc([N+](=O)[O-])o1	-46.2%	-20.1%	-36.1%	-36.8%	7.3µM*	.
CCOC(=O)NNC(=O)NCCCCCCNC(=O)NNC(=O)OCC	1.4%	0.3%	-4.8%	-5.0%	8.2%	.
CCOC(=O)c1sc(NC(=O)c2cccs2)cc1C	2.06µM*	1.2µM*	1.41µM*	1.78µM*	?	14.1µM*
SMILES	ELG1 genotoxic	FLuc counter	NPC1 prom act	Rab9 promoter act	ELG1 repair inh	SMN2 splice enh
CCOCCCNC(=O)c1cc2c(-c3ccc(Cl)cc3)nn(C)c2s1	-15.3%	-1.6%	-12.6%	-18.0%	20.6µM*	-9.5%
CC(=O)N1CCCc2cc(S(=O)(=O)N3CCCC(C(=O)NC(C)C)C3)ccc21 (stereo unspecified)	.	0.9%	.	.	.	.
Cc1ccc(-c2noc(CSc3nc(N)cc(N)n3)n2)cc1	13.4%	15.1µM*	2.82µM*	2.24µM*	?	?
C=CCOc1ccccc1C(=O)/C=C1/C(=O)Nc2ccccc21	?	?	2.7%	-4.8%	1.3%	.
Cc1ccc(C(=O)N/N=c2\sc3ccccc3n2C)cc1	-0.3%	21.3µM*	20.3%	13.0%	?	9.2%
Cc1sc(NC(=O)c2sc3nc4c(C)cccc4cc3c2N)c(C#N)c1C	?	0.536µM*	26.2%	?	?	-4.4%
Nc1nncn1C(=O)c1cccs1	-3.2%	0.4%	-5.0%	1.9%	-0.2%	-18.1%
COc1ccc(CNC(=O)CCCn2nc(C)c3sc4ccccc4c3c2=O)cc1OC	.	-19.9%	.	.	.	.
Cc1cc(C(=O)COC(=O)[C@H](C)NC(=O)c2ccco2)c(C)n1Cc1ccco1	4.9%	7.57µM*	-1.9%	5.2%	?	4.0%
COCCNC(=O)c1ccc2c3n(nc2c1)-c1ccc(Cl)cc1CO3	?	8.49µM*	1.41µM*	3.55µM*	?	.
Fc1cc(F)cc(NC(=S)N2CCC(c3ccccc3)C2)c1 (stereo unspecified)	?	?	?	3.55µM*	?	12.6µM*
O=C(CC1C(=O)NCCN1Cc1cccc(Oc2ccccc2)c1)NCCc1ccncc1 (stereo unspecified)	-0.3%	-1.1%	-4.2%	-6.2%	-2.8%	.
Cc1ccc(S(=O)(=O)N2[C@@H](c3ccc(Br)cc3)C(C(=O)O)=C[C@H]2C(C)(C)C)cc1	0.4%	.	.	.	-8.8%	.
CCN1C(c2ccccc2)=C(c2ccccc2)S/C1=C/C=C1\SC(=S)N(C)C1=O	-6.1%	?	-6.7%	-8.4%	10.3µM*	-54.7%
Cc1ccc(-c2noc(-c3c(C)noc3C)n2)cc1	2.8%	-17.2%	-5.3%	16.6%	2.5%	.
CC(C)(C)OC(=O)CC12CCCCC1NC(=O)O2 (stereo unspecified)	-1.1%	5.7%	-1.3%	-2.2%	?	.
